The structures appear in SMILES notation. ± gives the standard deviation of the averaged measurements.

One assay relates to Caenorhabditis elegans N2 infected with Nematocida parisii ERTm1. As to the kind of experiment: progeny production relative to DMSO uninfected control; higher = more progeny despite microsporidia infection (inhibition of infection with low host toxicity). Conditions: infection time 6 days; 40 µM. An outline of the steps:
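In 96-well plates holding K-medium, E. coli OP50 and 15,000 N. parisii spores/μL, 100 wild-type C. elegans L1 larvae per well were exposed to compound at 100 μM or 40 μM in 1% DMSO for 6 days with shaking at 21°C. Worms were then stained with Rose Bengal, scanned and counted with WorMachine, with three runs per compound and dose. Each value is progeny production as a percentage of the spore-free vehicle condition, averaged over replicates.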
In the case of `COc1cc(NS(=O)(=O)c2ccc(C)cc2)c2ncccc2c1`, the progeny production came out at 5.38 ± 2.2%.

For the compound `O=C1NC(=O)C(Br)=C1Br`, the progeny production was found to be 12.2 ± 12%.

In the case of `O=C(O)c1cc(-c2ccccc2)nc2ccccc12`, the progeny production stood at 6.15 ± 0.79%.

The compound `O=C(O)c1cc(-c2ccc(Br)cc2)nc2ccc(Cl)cc12` displayed a progeny production of 4.63 ± 0.086%.

On to `O=C(CSc1nnc(Br)n1-c1ccc(C2CC2)c2ccccc12)Nc1ccc(C(=O)O)cc1Cl`, for which the progeny production was 3.49 ± 1.1%.

In turn, `Clc1cccc(-c2nnc(-c3ccccc3)o2)c1` displayed a progeny production of 1.33 ± 1.1%.

Regarding `NC(=O)c1ccccc1NC(=O)c1ccc(C(=O)Nc2ccccc2C(N)=O)cc1`, the progeny production came out at 8.47 ± 2.6%.

Compound `Cc1cc(Nc2ccc(F)cc2)nc(SCc2nc3ccccc3[nH]2)n1` registered a progeny production of 3.08 ± 0.71%.

`CN(C)CCNC(=O)c1cccc2cccnc12`: the progeny production is 5.46 ± 4.5%.

Compound `O=C(CCCC(F)(F)F)N1CCC(c2nc(-c3nccs3)no2)CC1` registered a progeny production of 5.21 ± 1.1%.

Regarding `CCc1nc(N)nc(N)c1C#CC(C)c1cc(OC)cc(-c2ccncc2)c1` (stereo not given), the progeny production stood at 5.28 ± 2.2%.

Turning to `O=C(c1ccc(F)cc1)N1CCN2C(=O)c3ccccc3C12c1ccccc1` (stereo not given), the progeny production was 2.5 ± 1.4%.

`NC[C@H]1OB(O)c2c(OCCCO)cccc21` yielded a progeny production of 4.23 ± 2.7%.

For the compound `CC(C)(C)c1ccc(C(Cn2cccc(C(F)(F)F)c2=O)NC2Cc3ccccc3C2)cc1` (stereo not given), the progeny production worked out at 1.91 ± 1.3%.

For the compound `CCCCc1ccc(-c2nc(C)c(C(=O)OC)s2)cc1`, the progeny production is 4.25 ± 0.74%.

Regarding `COc1ccc(COc2cc3oc(=O)c4cc(C(C)O)ccc4c3cc2OC)cc1` (stereo not given), the progeny production was 5.78 ± 0.94%.

The compound `CCN(CC)CCn1c(=N)n(CC(O)COc2ccc(Cl)cc2Cl)c2ccccc21` (stereo not given) yielded a progeny production of 7.02 ± 2.2%.

On to `CC(C)C(=O)N[C@H]1[C@H]([C@H](O)[C@H](O)CO)OC(C(=O)O)=C[C@@H]1N=[N+]=[N-]`, for which the progeny production was 5.36 ± 3.2%.

`Oc1ccc2[nH]c(-c3ccccc3)nc2c1`: the progeny production was 5.32 ± 3.2%.

The compound `Cc1nc2ccc(Oc3ccccc3)cc2c2c1CCN2CCc1ccccc1` gave a progeny production of 4.79 ± 0.99%.

Regarding `O=[N+]([O-])c1ccc2c(CCc3c[nH]c4ccccc34)c[nH]c2c1`, the progeny production amounted to 8.93 ± 1.7%.

The compound `O=C(NO)C1(CS(=O)(=O)c2ccc(Oc3ccc(Cl)cc3)cc2)CCOCC1` gave a progeny production of 5.79 ± 0.11%.

`CCC[C@@H]1C[C@@H](C(=O)N[C@@H]([C@H]2O[C@H](SC)[C@H](O)[C@@H](O)[C@H]2O)[C@H](C)Cl)N(C)C1`: the progeny production was 6.74 ± 4.3%.

Compound `CC1CN(c2ncnc3c2c(-c2ccccc2)cn3-c2ccc(F)cc2)CC(C)O1` (stereo not given) showed a progeny production of 4.39 ± 1.6%.

`CCC(C)n1ncn(-c2ccc(N3CCN(c4ccc(OCC5COC(Cn6cncn6)(c6ccc(Cl)cc6Cl)O5)cc4)CC3)cc2)c1=O` (stereo not given): the progeny production worked out at 4.85 ± 1.2%.

`N=C(N)c1ccc(COc2ccc(Cl)cc2)cc1` showed a progeny production of 3.13 ± 0.66%.

On to `Cc1c(CN(C)C(=O)/C=C/c2cnc3c(c2)C(C)(C)C(=O)N3)oc2ccccc12`, for which the progeny production stood at 6.13 ± 3.2%.

`c1cc(CN2CCCNCCNCCCNCC2)ccc1CN1CCCNCCNCCCNCC1` yielded a progeny production of 2.33 ± 1%.

In turn, `O=C(Nc1nnc(-c2ccc(Cl)cc2)o1)c1nc2ccccc2s1` registered a progeny production of 8.93 ± 4.2%.

As to `CCCCCCCc1[nH]c2ccccc2c(=O)c1O`, the progeny production was determined as 7.38 ± 1.2%.

In turn, `CCOC(=O)/C=C/[C@H](C[C@@H]1CCNC1=O)NC(=O)[C@H](CC)n1cccc(NC(=O)c2cc(C)on2)c1=O` showed a progeny production of 4.38 ± 3.6%.

On to `CCCCc1ccc(S(=O)(=O)Nc2cc(C)on2)cc1`, for which the progeny production was 7.98 ± 1.1%.

`O=C(c1ccccc1)N1CCN(c2ccccc2NC(=O)C(Cl)(Cl)Cl)CC1`: the progeny production was 13 ± 10%.

`Cc1cccc(CC(=O)N[C@H]2CCOC2=O)c1`: the progeny production turned out to be 3.04 ± 0.7%.

Compound `OC(Cn1cncn1)(Cn1cncn1)c1ccc(F)cc1F` had a progeny production of 3.82 ± 1.7%.

On to `CC(=O)NC[C@H]1CN(c2ccc(N3CCSCC3)c(F)c2)C(=O)O1`, for which the progeny production was found to be 6.06 ± 3.1%.

`O=C(c1cc(O)nc2ccccc12)N1CCN(c2ccccc2)CC1` yielded a progeny production of 5.44 ± 4.1%.

`COc1cc(NC(=O)CN2C(=O)NC(c3ccccc3)(c3ccccc3)C2=O)cc(OC)c1` displayed a progeny production of 3.5 ± 1%.

Turning to `Cc1ncc([N+](=O)[O-])n1CC(O)CN1CCOCC1` (stereo not given), the progeny production was 9.17 ± 4.5%.

In the case of `CCc1cc(Cc2cnc(N)nc2N)cc2c1N(C)CCC2C` (stereo not given), the progeny production came to 11.7 ± 8.4%.

Still in this assay, the particulars now being: infection time 6 days; 100 µM.
For `COc1cc(NS(=O)(=O)c2ccc(C)cc2)c2ncccc2c1`, the progeny production was 10.3 ± 3.9%.

Consider `O=C1NC(=O)C(Br)=C1Br`, for which the progeny production is 30.7 ± 9.8%.

`O=C(O)c1cc(-c2ccccc2)nc2ccccc12` had a progeny production of 6.83 ± 4.5%.

As for `O=C(O)c1cc(-c2ccc(Br)cc2)nc2ccc(Cl)cc12`, the progeny production worked out at 11.3 ± 3.5%.

`O=C(CSc1nnc(Br)n1-c1ccc(C2CC2)c2ccccc12)Nc1ccc(C(=O)O)cc1Cl` had a progeny production of 15.1 ± 5.4%.

On to `Clc1cccc(-c2nnc(-c3ccccc3)o2)c1`, for which the progeny production came to 4.24 ± 2.4%.

`NC(=O)c1ccccc1NC(=O)c1ccc(C(=O)Nc2ccccc2C(N)=O)cc1` had a progeny production of 11.6 ± 6.2%.

For the compound `Cc1cc(Nc2ccc(F)cc2)nc(SCc2nc3ccccc3[nH]2)n1`, the progeny production came out at 16.7 ± 14%.

Take `CN(C)CCNC(=O)c1cccc2cccnc12`: the progeny production was 14.7 ± 8%.

In turn, `O=C(CCCC(F)(F)F)N1CCC(c2nc(-c3nccs3)no2)CC1` showed a progeny production of 8.6 ± 8.7%.

As for `CCc1nc(N)nc(N)c1C#CC(C)c1cc(OC)cc(-c2ccncc2)c1` (stereo not given), the progeny production came to 9.94 ± 7.4%.

In the case of `O=C(c1ccc(F)cc1)N1CCN2C(=O)c3ccccc3C12c1ccccc1` (stereo not given), the progeny production amounted to 7.13 ± 5%.

Take `NC[C@H]1OB(O)c2c(OCCCO)cccc21`: the progeny production stood at 6.44 ± 4.8%.

The compound `CC(C)(C)c1ccc(C(Cn2cccc(C(F)(F)F)c2=O)NC2Cc3ccccc3C2)cc1` (stereo not given) returned a progeny production of 13.4 ± 9.4%.

`CCCCc1ccc(-c2nc(C)c(C(=O)OC)s2)cc1` yielded a progeny production of 12.2 ± 3.7%.

Regarding `COc1ccc(COc2cc3oc(=O)c4cc(C(C)O)ccc4c3cc2OC)cc1` (stereo not given), the progeny production turned out to be 10.9 ± 7%.

As to `CCN(CC)CCn1c(=N)n(CC(O)COc2ccc(Cl)cc2Cl)c2ccccc21` (stereo not given), the progeny production was 16.5 ± 20%.

On to `CC(C)C(=O)N[C@H]1[C@H]([C@H](O)[C@H](O)CO)OC(C(=O)O)=C[C@@H]1N=[N+]=[N-]`, for which the progeny production came out at 14.6 ± 5.9%.

The compound `Oc1ccc2[nH]c(-c3ccccc3)nc2c1` had a progeny production of 11.5 ± 2.5%.

`Cc1nc2ccc(Oc3ccccc3)cc2c2c1CCN2CCc1ccccc1`: the progeny production came to 11.3 ± 9.1%.

As for `O=[N+]([O-])c1ccc2c(CCc3c[nH]c4ccccc34)c[nH]c2c1`, the progeny production came out at 35.7 ± 12%.

`O=C(NO)C1(CS(=O)(=O)c2ccc(Oc3ccc(Cl)cc3)cc2)CCOCC1` yielded a progeny production of 7.72 ± 4.5%.

The compound `CCC[C@@H]1C[C@@H](C(=O)N[C@@H]([C@H]2O[C@H](SC)[C@H](O)[C@@H](O)[C@H]2O)[C@H](C)Cl)N(C)C1` registered a progeny production of 7.36 ± 5.1%.

Turning to `CC1CN(c2ncnc3c2c(-c2ccccc2)cn3-c2ccc(F)cc2)CC(C)O1` (stereo not given), the progeny production was 13.4 ± 13%.

Regarding `CCC(C)n1ncn(-c2ccc(N3CCN(c4ccc(OCC5COC(Cn6cncn6)(c6ccc(Cl)cc6Cl)O5)cc4)CC3)cc2)c1=O` (stereo not given), the progeny production worked out at 22.8 ± 5.2%.

As to `N=C(N)c1ccc(COc2ccc(Cl)cc2)cc1`, the progeny production came out at 7.24 ± 6.1%.

`Cc1c(CN(C)C(=O)/C=C/c2cnc3c(c2)C(C)(C)C(=O)N3)oc2ccccc12` showed a progeny production of 20.6 ± 20%.

On to `c1cc(CN2CCCNCCNCCCNCC2)ccc1CN1CCCNCCNCCCNCC1`, for which the progeny production amounted to 9.51 ± 8.6%.

Turning to `O=C(Nc1nnc(-c2ccc(Cl)cc2)o1)c1nc2ccccc2s1`, the progeny production is 6.47 ± 3.5%.

Take `CCCCCCCc1[nH]c2ccccc2c(=O)c1O`: the progeny production is 21.2 ± 19%.

Compound `CCOC(=O)/C=C/[C@H](C[C@@H]1CCNC1=O)NC(=O)[C@H](CC)n1cccc(NC(=O)c2cc(C)on2)c1=O` had a progeny production of 8.98 ± 7.5%.

For `CCCCc1ccc(S(=O)(=O)Nc2cc(C)on2)cc1`, the progeny production was determined as 25 ± 22%.

As to `O=C(c1ccccc1)N1CCN(c2ccccc2NC(=O)C(Cl)(Cl)Cl)CC1`, the progeny production was 12.7 ± 8.6%.

Compound `Cc1cccc(CC(=O)N[C@H]2CCOC2=O)c1` returned a progeny production of 6.81 ± 3.6%.

The compound `OC(Cn1cncn1)(Cn1cncn1)c1ccc(F)cc1F` returned a progeny production of 22 ± 18%.

Regarding `CC(=O)NC[C@H]1CN(c2ccc(N3CCSCC3)c(F)c2)C(=O)O1`, the progeny production was 10.4 ± 6.2%.

As to `O=C(c1cc(O)nc2ccccc12)N1CCN(c2ccccc2)CC1`, the progeny production worked out at 9.85 ± 7.2%.

The compound `COc1cc(NC(=O)CN2C(=O)NC(c3ccccc3)(c3ccccc3)C2=O)cc(OC)c1` came in with a progeny production of 15.8 ± 11%.

The compound `Cc1ncc([N+](=O)[O-])n1CC(O)CN1CCOCC1` (stereo not given) came in with a progeny production of 12.3 ± 8.3%.

Turning to `CCc1cc(Cc2cnc(N)nc2N)cc2c1N(C)CCC2C` (stereo not given), the progeny production came to 4.65 ± 0.53%.

The record behind these values is the supplement of paper PMC10732440.
